# Compounds without any hit were thinned out: in the full panel of roughly 83,000, 20% have a hit.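 How to read the values: 0–100, growth inhibition (40 = 60% inhibited); 0, no net growth; -100 to 0, cell death (-40 = 40% of starting cells died; -100 = all dead).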 Unmarked numbers belong to inactive results. Activity calls are given as the source filed them.
# Test system: SNB-75 CNS
# Assay: NCI-60 one-dose screen, 48 h (100 = growth as untreated, 0 = no growth, -100 = all killed)
# Conditions: 10 µM unless noted
# Experimental: Growth inhibition of the SNB-75 human tumor cell line is measured as a screen for anti-cancer activity. Cells are grown in 96 well plates and exposed to the test compound for 48 hours. Compounds are tested at a single concentration, which is 10^-5 M for most compounds. The reported endpoint is percent growth (GI% or GIPRCNT), where numbers from 0 - 100% represent growth inhibition, and numbers from -100% - 0 represent cell death. For example, a value of 40 represents 60% growth inhibition. A value of 0 means no net growth occurred over the course of the experiment. A value of -40 indicates 40% of cells at the beginning of the experiment died by the end of the experiment. A value of -100 means all cells are dead at the end of the experiment.
# NCI-60 Human Tumor Cell Lines Screen was performed using the standard one-dose NCI protocol, which is described in more detail at https://dtp.cancer.gov/discovery_development/nci-60/default.htm.
# Compounds with GIPRCNT values below 10 were considered active. Activity score was based on GIPRCNT using the following formula: […]
# Score is 0 for GIPRCNT values of 100 or above, 50 for GIPRCNT values of 0, and 100 for GIPRCNT values of -100.
row,Compound,growth
1,C=CC(=O)Nc1cc(Nc2nccc(-c3cn(C)c4ccccc34)n2)c(OC)cc1N(C)CCN(C)C,-6.88% (active)
2,O=C(c1c(F)ccc(NS(=O)(=O)N2CC[C@@H](F)C2)c1F)c1c[nH]c2ncc(-c3cnc(C4CC4)nc3)cc12,37.7%
3,CCC1(/C=N/NC(N)=S)NC(=O)NC1=O (stereo not given),95.9%
4,COc1cc(-c2nc(C(=O)NCC(=O)O)nn2-c2ccc(Cl)cc2)cc(OC)c1OC,115%
5,CCc1nc(C(N)=O)c(Nc2ccc(N3CCC(N4CCN(C)CC4)CC3)c(OC)c2)nc1NC1CCOCC1,-45.3% (active)
6,CCCCN1CCCC[C@@H]1C(=O)N[C@H](C(=O)N(C)[C@H](CCc1nc(C(=O)N[C@@H](Cc2ccccc2)C[C@H](C)C(=O)OC)cs1)C(C)C)C(C)C,75.2%
7,C#Cc1cccc(Nc2ncnc3cc(OC)c(OCCCCCCC(=O)NO)cc23)c1,2.04% (active)
8,O=c1[nH]ccc2c(S(=O)(=O)N3CCCNCC3)cccc12,54.6%
9,Nc1c2c(c(O)c3c1=C(CO)C=N3)=NCCS2=O (stereo not given),-45.3% (active)
10,CN1CCN(CCOc2cc(OC3CCOCC3)c3c(Nc4c(Cl)ccc5c4OCO5)ncnc3c2)CC1,-17.7% (active)
11,Cc1[nH]n(C(N)=S)c(=O)c1N=Nc1ccc(S(=O)(=O)Nc2ccncn2)cc1,73.7%
12,CCCNC(=O)c1cn2ncnc(Nc3cc(C(=O)NC4CC4)ccc3C)c2c1C,74.6%
13,Cc1cnc(NC(=O)Nc2cc(Br)c(C)cc2OC[C@@H]2CNCCO2)cn1,26.5%
14,COC(=O)N[C@@H](C)CNc1nccc(-c2cn(C(C)C)nc2-c2cc(Cl)cc(NS(C)(=O)=O)c2F)n1,51.8%
15,COC(=O)CC[C@@H](C)[C@H]1CC[C@H]2C3CC[C@@H]4C[C@@H]5CC[C@]4(C)[C@@]3(O5)[C@H](Br)[C@@H](Br)[C@]12C (stereo not given in full),84.3%
16,CNC(=O)c1cc(Oc2cccc3nc(Nc4ccc(Oc5ccccc5)cc4)ccc23)ccn1,67.8%
17,O=C(Cc1ccc(-c2ccc(OCCN3CCOCC3)cc2)cn1)NCc1ccccc1,15.3%
18,COc1cc2c(cc1OCCCCCN1CCN(c3ncnc4ccccc34)CC1)N=CC1CCCN1C2=O (stereo not given),-50.2% (active)
19,C=CC(=O)Nc1cc2c(Nc3ccc(F)c(Cl)c3)ncnc2cc1OCCCN1CCOCC1,-15.9% (active)
20,CCN1CCN(c2nc(C)cc(N(CCNc3ccnc4cc(Cl)ccc34)Cc3ccc4c(c3)OCO4)n2)CC1,9.98% (active)

row,Compound,growth
1,C/C=C/C=N/NC(=S)Nc1ccccc1,80.8%
2,CNC(=O)c1cc(Oc2cccc3nc(Nc4ccc(Cl)c(F)c4)ccc23)ccn1,-11.7% (active)
3,CN1CCC(CNc2ccc3ncc(-c4cccc(OC(F)(F)F)c4)n3n2)CC1,-75.1% (active)
4,Cc1ccc(-c2cc3c(SCC(=O)Nc4cc(C(F)(F)F)ccc4Cl)nccn3n2)cc1,95.3%
5,COCCN1CCN(Cc2ccc(-c3n[nH]c4c3C(=O)c3c(NC(=O)NN5CCOCC5)cccc3-4)cc2)CC1,-37.6% (active)
6,O=C(NOC[C@H](O)CO)c1ccc(F)c(F)c1Nc1ccc(I)cc1F,59.9%
7,Nc1ccc(S(=O)(=O)O)c2cc(S(=O)(=O)O)cc(O)c12,113%
8,Nc1nc(N)c2cc(CNc3ccc(C(=O)NC(CC(=O)O)C(=O)O)cc3)ccc2n1 (stereo not given),52.8%
9,COc1c(OCCCN2CCOCC2)ccc2c3n(c(=NC(=O)c4cnc(N)nc4)nc12)CCN3,-19.2% (active)
10,O=C(Nc1nc2cccc(-c3ccc(CN4CCS(=O)(=O)CC4)cc3)n2n1)C1CC1,90.3%
11,NC1(c2ccc(-c3nc4ccn5c(=O)[nH]nc5c4cc3-c3ccccc3)cc2)CCC1,-8.24% (active)
12,O=C(Cn1cncn1)Nc1ccc(-c2nc3ccccc3s2)cc1,92.1%
13,Cc1cc(-c2cc(OC(=O)c3ccccc3)ccc2Cl)cc2nnc(Nc3ccc(OCCN4CCCC4)cc3)nc12,32.7%
14,N#Cc1c(-c2ccc(C(F)(F)F)cc2)cc(NCC2CCS(=O)(=O)CC2)n2c1nc1ccccc12,52.5%
15,CC(=O)OC(C(=O)c1ccccc1)c1ccccc1 (stereo not given),84.6%
16,N#Cc1c(-c2ccc(Cl)cc2)csc1NC(=O)Nc1cccc(C(F)(F)F)c1,29.3%
17,CSc1nc2ncncc2[nH]1,86.7%
18,CCN1CCN(Cc2ccc(-c3cc4c(N[C@H](C)c5ccccc5)ncnc4[nH]3)cc2)CC1,75.1%
19,C=CCN(/C=C1/C(=O)O[C@H](COC)[C@@]2(C)C1=C(O)C(=O)C1=C2[C@H](OC(C)=O)C[C@]2(C)C(=O)CC[C@@H]12)CC=C,-25.3% (active)
20,Cn1cnc2c(F)c(Nc3ccc(Br)cc3F)c(C(=O)NOCCO)cc21,86.1%

# Reference: PubChem BioAssay (NCI)
